Source: PubChem BioAssay
Shown are actives, neighbours in structure and some others; about 19% of the full set was active somewhere.
HT1080NT lethal – kills 2HG-producing HT-1080-NT fibrosarcoma cells; AID 686970; actives 1.6% (n = 360,000); HT-1080-NT fibrosarcoma viability, CellTiter-Glo ATP luminescence, 48 h; Potency, µM (doses to about 46.1 µM), without a hit: at the top dose activity, negative = less viability, hits mostly cytotoxic;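 further: NT is the 2HG producing partner of a matched IDH1 knockdown line; potency means the concentration at half of the fitted maximal effect; 0% = DMSO-treated cells and -100% = media-only wells without cells; nearly all actives have a fitted effect of over 55% in size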
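Read-out is CellTiter-Glo luminescence after 10 minutes at room temperature, following 48 hours' compound treatment of HT-1080-NT cells (750 cells/well, RPMI, 5% FBS, 37 degrees C).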
DT40 TDP1 CPT – DT40-hTDP1 cell growth loss with CPT; chicken DT40 Tdp1-/-;hTDP1 cells + 20 nM CPT, ATP luminescence, 48 h; Potency, µM (titrated, usually from 46.2 µM), without a hit: at the top dose activity change, negative = growth inhibition, most hits filed as inhibitors; actives 12% (n = 420,000); AID 686979; further: potency means the concentration at half of the fitted maximal effect; nearly all actives have a fitted effect of over 55% in size
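Chicken DT40 Tdp1-/- cells stably complemented with human TDP1 were seeded at 400 cells/well in medium containing 20 nM camptothecin, exposed to pin-transferred compounds, and grown at 37 °C for at least 48 hr. Viability was read as ATP luminescence.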
IL-1B inflam inh – blocks inflammasome-driven IL-1 beta release | THP-1 LPS/ATP IL-1B secretion, AlphaLISA, 16 h; hits give low values | activity change, % at 57.5 µM | actives 4.7% (n = 360,000); in the data active means activity change below about -50%; inconclusive means mostly about -30% to -49%
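Secreted IL-1B measured by AlphaLISA bead assay after 16 h compound exposure of THP-1 cells; compounds (final up to 57.5 uM) added 1 h before LPS (250 ng/mL) and ATP (1.25 mM) stimulation; lower signal means less secretion.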
TDP1 cell noCPT – qHTS for Inhibitors of human tyrosyl-DNA phosphodiesterase 1 (TDP1): qHTS in cells in absence of CPT; DT40 Tdp1-/- hTDP1 cells, no CPT, ATP luminescence, 48 h; Potency, µM (titrated, usually from 46.2 µM), inactives show at the highest dose activity change, negative = growth inhibition, most hits filed as inhibitors; actives 15% (n = 420,000); further: potency means the concentration at half of the fitted maximal effect; nearly all actives have a fitted effect of over 55% in size
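Stably hTDP1-transfected Tdp1-null chicken DT40 cells were treated with library compounds minus camptothecin and grown for at least 48 hr at 37 °C, after which cellular ATP was quantified by luminescence.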
HT1080 IDH1KD tx – kills HT-1080 cells with IDH1 knockdown | HT-1080 IDH1 knockdown viability, ATP luminescence, 48 h | Potency, µM (series often up to 46.1 µM), without a hit: at the highest dose activity, negative = toxicity, actives largely listed as cytotoxic | actives 2% (n = 360,000) | AID 686971;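 further: potency means the concentration at half of the fitted maximal effect; 0% = DMSO wells and -100% = cell-free medium wells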
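% activity derives from luminescence (CellTiter-Glo), normalised to DMSO and no-cell wells. HT-1080-IDH1KD cells, 750/well, had 48 h compound exposure at 37 °C.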
* hit, by the source's call; ? = inconclusive; · = no result shown; ! = not confirmed by another sample; [ ] = another dose, or the depositor's remark. Unless noted, the call rests on the fitted dose curve; in most records, active means well fitted curve in the direction sought with a large enough effect; inconclusive means small, poorly fitted or top-dose-only effect, or another doubt; inactive means no such curve, though single readings can be large; an effect the other way counts as inactive or inconclusive. Unless noted, on the % scale 0 is the no-effect control and ±100 the full control effect.

SMILES	HT1080NT lethal	DT40 TDP1 CPT	IL-1B inflam inh	TDP1 cell noCPT	HT1080 IDH1KD tx
CN1C[C@H](C(=O)NC2(C)OC3(O)[C@@H]4CCCN4C(=O)[C@H](Cc4ccccc4)N3C2=O)CC2c3cccc4[nH]cc(c34)C[C@H]21 (stereo partly drawn)	?	16.4µM*	-2.4	16.4µM*	?
Cc1c(C(=O)OC2CCCCC2)[nH]c2c1C(=O)CC(c1ccccc1)C2 (stereo not drawn)	·	4.61µM*	·	2.06µM*	·
Cc1nc(C)c(C(=O)NN=Cc2ccc(N(CCCl)CCCl)cc2)s1	-11.1%	?	0.0	11.6µM*	-23.5%
CSCCC(c1nnnn1C1CCCCC1)N1CCC2(CC1)C(=O)NCN2c1ccccc1 (stereo not drawn)	28.0%	?	5.4	?	14.4%
COc1cc(/C=C2\C[C@H]3[C@@H]4CC=C5C[C@@H](N6CCCC6)CC[C@]5(C)[C@H]4CC[C@]3(C)[C@H]2O)cc(OC)c1OC	-10.6%	14.6µM*	-10.2	5.17µM*	-22.0%
COc1ccc(OCC(=O)N2CCN(CC3CC4C=CC3C4)CC2)cc1 (stereo not drawn)	8.3%	-9.2%	-9.4	-24.2%	15.2%
COCCNC(=O)c1c(NC(=O)c2ccc(Br)o2)n(Cc2ccccc2)c2nc3ccccc3nc12	2.8%	18.4µM*	-10.0	?	-0.4%
CCOP(=O)(OCC)C(NC(=O)c1cccc(C)c1)C(Cl)(Cl)Cl (stereo not drawn)	11.4%	16.8%	36.6	-1.5%	6.2%
O=C(NCc1ccc(C(=O)N2CCC3(CC2)OCCO3)cc1)c1cccc(Br)c1	6.5%	?	26.0	-28.3%	11.0%
CC(N)Cc1cn(Cc2ccccc2)c2ccccc12 (stereo not drawn)	?	?	-90.2*	20.6µM*	?
O=c1c2ccccc2nc(-c2ccccc2)n1-c1cccnc1	-12.7%	-26.6%	-3.1	-29.6%	-2.3%
COc1ccc(Cn2c(N)c(C(=O)NCc3ccco3)c3nc4ccccc4nc32)cc1OC	?	6.51µM*	?	6.51µM*	?
CC(=O)c1cccc(NC(=O)N2C[C@H]3C[C@@H](C2)c2cccc(=O)n2C3)c1	-0.4%	0.9%	10.7	19.5%	3.7%
CCOc1ccc(Nc2c(S(=O)(=O)c3ccc(C)cc3)cnc3ccccc23)cc1	·	16.4µM*	·	?	·
Nc1ccccc1-[n+]1c(-c2ccccc2)cc(-c2ccccc2)cc1-c1ccccc1	?	6.51µM*	-95.6*	5.8µM*	?
O=C1NCN(c2ccccc2)C12CCNCC2	-2.7%	-14.1%	0.0	-4.8%	5.7%
CSc1ncc(Cl)c(C(=O)O)n1 (tested in a mixture with another compound)	7.4%	-0.9%	6.4	-19.7%	9.7%
O=C1NC(=O)C(=Cc2cccc(OCCOc3ccccc3)c2)C(=O)N1	1.8%	?	-4.8	?	10.3%
COC(=O)C1=C(c2ccc(OC)c(OC)c2)C[C@@H]2CC[C@H]1N2C(=O)NCCOc1ccccc1	12.5%	?	4.4	-22.2%	15.2%
O=C(Nc1cc(Cl)cc(Cl)c1)N1Cc2ccccc2-n2nncc2C1	-10.3%	?	-19.6	?	11.7%
CCOC(=O)c1cccc(NC(=O)NCc2ccc3c(c2)CCN3C(=O)c2ccccc2)c1	·	16.4µM*	·	16.4µM*	·
COc1ccc(-n2c(/C=C/c3cccc(F)c3)nc3ccccc3c2=O)c(OC)c1	4.6%	13µM*	7.4	?	3.4%
Cc1ccccc1-c1nc(CN2C(=O)CN=C(c3ccccc3)c3ccccc32)c(C)o1	·	?	·	-78.0%	·
CCCCSP1(=S)NCCCN1	11.1%	-25.5%	22.4	-21.6%	11.2%
COc1ccc(C2=NCC(=O)N(CC(=O)NCc3ccco3)c3sc4c(c32)CCCC4)cc1OC	0.0%	?	-56.5*	?	0.0%
SMILES	HT1080NT lethal	DT40 TDP1 CPT	IL-1B inflam inh	TDP1 cell noCPT	HT1080 IDH1KD tx
CC/C(=N\N1CCN(C)CC1)c1c(O)[nH]c(=O)[nH]c1=O	11.3%	-15.6%	8.6	-20.7%	9.2%
Cc1ncoc1C(=O)NCC1=C(c2ccc3ccccc3c2)C[C@@H]2CC[C@H]1N2Cc1ccco1	-18.2%	?	-11.3	?	2.1%
CS(=O)(=O)CCN1CC2CCCC(C2)C1	5.6%	9.4%	-7.9	-4.4%	17.3%
COc1ccc(CC2C(=O)NC(C)C(=O)N(C)C3C(=O)N(C)C(Cc4ccc(O)c(c4)Oc4ccc(cc4)C3O)C(=O)NC(C)C(=O)NC(C)C(=O)N2C)cc1 (stereo not drawn)	0.461µM*	0.0164µM*	-100.8*	0.0206µM*	0.0731µM*
CCOC(=O)N1CCC(NC(=O)CCc2nc(C3=CCN(C)CC3)no2)CC1	7.2%	-9.0%	-62.6*!	-9.8%	16.9%
c1cc2n(c1)-c1c(ccc3c1OCO3)CNC2c1ccc2c(c1)OCO2 (stereo not drawn)	?	?	-26.9	13µM*	?
CCCCc1nc2ccccc2c(=O)n1-c1ccccc1[N+](=O)[O-]	7.5%	?	-20.0	14.6µM*	3.1%
N=Cc1c(O)n(-c2ccccc2)c(=O)n(-c2ccccc2)c1=O	-0.6%	-4.4%	-3.2	-10.3%	-3.4%
C#CCN1C(=O)C2(C(C#N)=C(N)OC(C)=C2C(=O)OCc2ccccc2)c2ccccc21 (stereo not drawn)	0.1%	?	4.3	23.1µM*	-23.3%
Nc1c(C(=O)NCC2CCCO2)c2nc3ccccc3nc2n1Cc1ccco1 (stereo not drawn)	?	?	-71.5*	?	?
Cc1nn(Cc2ccccc2)c(Cl)c1C(=O)Nc1ccc(OC(F)(F)F)cc1	4.6%	?	11.3	?	-1.1%
COc1cccc(-n2c(-c3ccoc3)nc3ccccc3c2=O)c1	5.1%	?	2.5	?	1.2%
CSCCC(c1nnnn1C1CCCCC1)N1CCC(n2c(=O)[nH]c3ccccc32)CC1 (stereo not drawn)	?	18.4µM*	-23.0	9.2µM*	?
O=C(O)c1ccc(Cl)nc1	9.8%	?	-6.8	?	11.7%
CCOP(=O)(OCC)C(Cc1ccc(OC)c(OC)c1)N=C(c1ccccc1)c1ccccc1 (stereo not drawn)	-11.2%	?	-11.2	?	-13.6%
O=[N+]([O-])c1cnc[nH]1	·	-9.1%	-5.6	-3.7%	·
CC(=O)OC1CCC2(C)C3CCC4(C)C(OC(C)=O)CCC4C3C(C)C2(O)C1 (stereo not drawn)	15.3%	?	-4.4	14.6µM*	10.7%
COC(=O)C1=C(c2ccc(OC)c(OC)c2)C[C@@H]2CC[C@H]1N2C(=O)NCc1cc(C)oc1C(F)(F)F	8.5%	-7.9%	8.3	-22.9%	11.3%
C[C@]12CCC3C(CC[C@H]4C[C@H](O)CC[C@]34C)[C@@H]1CC[C@@H]2C(=O)CO (stereo partly drawn)	·	-24.4%	·	-29.6%	·
Cc1nc2c(-c3ccc(F)cc3)c(C)nn2c(C)c1CCC(=O)N1CCC2(CC1)OCCO2	2.0%	1.0%	-0.8	-12.8%	4.0%
N#CC1=C(N)Oc2c(c(=O)oc3ccccc23)C1c1cccnc1 (stereo not drawn)	-12.4%	-17.9%	6.3	7.8%	6.3%
COc1ccccc1N1CCN(C(=O)CCCn2c(=S)[nH]c3ccccc3c2=O)CC1	5.8%	8.2µM*	-6.7	5.17µM*	0.4%
